Measured values: paper PMC7862700, “An all-to-all approach to the identification of sequence-specific readers for epigenetic DNA modifications on cytosine”

Experiments:
Assay in all cases: DAPPL (digital affinity profiling via proximity ligation, sequencing); 10 mM Tris-HCl pH 7.5, 50 mM NaCl, 1 mM DTT, 4% glycerol, room temperature, 30 min; GST-TFs on glutathione beads, 16-mer random dsDNA library, 0.1% formaldehyde crosslink after washing; high values mean tight binding
Conditions in all cases: protein: recombinant; tags: N-terminal GST; dsDNA, one strand shown
ERF = target: T1, ERF (Homo sapiens, UniProt P50548 1-548)
T1 sequence: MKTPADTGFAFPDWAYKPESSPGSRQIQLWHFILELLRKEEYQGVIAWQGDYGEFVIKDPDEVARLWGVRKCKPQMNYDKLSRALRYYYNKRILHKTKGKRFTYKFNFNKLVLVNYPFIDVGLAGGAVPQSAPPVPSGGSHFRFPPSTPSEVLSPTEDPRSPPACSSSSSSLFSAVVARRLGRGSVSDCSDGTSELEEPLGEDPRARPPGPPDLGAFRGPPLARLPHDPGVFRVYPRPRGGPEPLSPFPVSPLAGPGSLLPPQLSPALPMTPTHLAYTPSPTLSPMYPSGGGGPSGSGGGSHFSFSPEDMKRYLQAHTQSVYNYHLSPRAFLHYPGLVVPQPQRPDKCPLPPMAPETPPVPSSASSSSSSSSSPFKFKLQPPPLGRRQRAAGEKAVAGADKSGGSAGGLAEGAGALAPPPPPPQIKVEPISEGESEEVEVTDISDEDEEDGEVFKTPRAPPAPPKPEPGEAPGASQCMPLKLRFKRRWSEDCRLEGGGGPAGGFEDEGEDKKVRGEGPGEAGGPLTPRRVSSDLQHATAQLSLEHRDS
Summary of the method: (§1)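 GST fusions of human transcription factors were expressed in yeast and captured with glutathione beads. Once given DNA barcodes and pooled alongside a tag-only sample, they were incubated for 30 min at room temperature with 200 nmole of a random double-stranded 16-mer DNA library in Tris/NaCl/DTT/glycerol buffer, then washed, crosslinked (0.1% formaldehyde), proximity-ligated, PCR-amplified and sequenced on an Illumina NextSeq500. The binding signal of each hexamer is its read frequency for a factor divided by its frequency for the tag-only sample.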

ETV3L = target: T2, ETV3L (Homo sapiens, UniProt Q6ZN32 1-361)
T2 sequence: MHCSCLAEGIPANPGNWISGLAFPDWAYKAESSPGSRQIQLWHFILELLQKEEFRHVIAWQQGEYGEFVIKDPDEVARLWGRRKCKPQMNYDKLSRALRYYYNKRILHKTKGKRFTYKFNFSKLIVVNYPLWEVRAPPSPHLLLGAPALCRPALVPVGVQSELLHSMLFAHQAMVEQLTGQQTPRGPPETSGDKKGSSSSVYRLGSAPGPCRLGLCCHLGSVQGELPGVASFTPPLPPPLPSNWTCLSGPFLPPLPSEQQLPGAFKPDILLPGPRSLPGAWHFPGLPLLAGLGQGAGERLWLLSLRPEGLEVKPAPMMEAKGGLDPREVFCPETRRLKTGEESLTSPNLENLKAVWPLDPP
Summary of the method: as §1

ETS2 = target: T3, ETS2 (Homo sapiens, UniProt P15036 1-469)
T3 sequence: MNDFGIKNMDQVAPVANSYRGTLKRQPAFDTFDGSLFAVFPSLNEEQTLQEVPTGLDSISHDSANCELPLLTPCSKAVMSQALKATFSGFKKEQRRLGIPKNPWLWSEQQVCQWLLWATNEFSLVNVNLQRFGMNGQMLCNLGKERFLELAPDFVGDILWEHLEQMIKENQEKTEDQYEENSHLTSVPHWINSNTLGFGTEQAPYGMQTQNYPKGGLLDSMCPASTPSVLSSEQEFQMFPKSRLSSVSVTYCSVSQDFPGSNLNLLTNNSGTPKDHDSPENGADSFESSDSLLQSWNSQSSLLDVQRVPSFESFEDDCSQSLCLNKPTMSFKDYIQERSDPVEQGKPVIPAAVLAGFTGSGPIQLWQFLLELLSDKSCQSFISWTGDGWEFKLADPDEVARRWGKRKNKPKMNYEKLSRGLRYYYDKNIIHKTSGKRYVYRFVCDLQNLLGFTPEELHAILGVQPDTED
Summary of the method: as §1

SPDEF = target: T4, SPDEF (Homo sapiens, UniProt O95238 1-335)
T4 sequence: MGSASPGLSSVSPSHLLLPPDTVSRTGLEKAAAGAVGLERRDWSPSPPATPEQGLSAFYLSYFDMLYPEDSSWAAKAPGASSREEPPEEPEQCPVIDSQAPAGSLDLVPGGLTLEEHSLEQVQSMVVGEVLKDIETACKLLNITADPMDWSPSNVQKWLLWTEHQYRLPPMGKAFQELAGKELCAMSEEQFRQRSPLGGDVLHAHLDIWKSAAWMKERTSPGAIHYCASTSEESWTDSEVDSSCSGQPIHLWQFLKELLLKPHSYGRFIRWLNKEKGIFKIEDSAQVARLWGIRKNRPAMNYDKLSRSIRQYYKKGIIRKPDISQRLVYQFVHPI
Summary of the method: as §1

ETV7 = target: T5, ETV7 (Homo sapiens, UniProt Q9Y603 1-341)
T5 sequence: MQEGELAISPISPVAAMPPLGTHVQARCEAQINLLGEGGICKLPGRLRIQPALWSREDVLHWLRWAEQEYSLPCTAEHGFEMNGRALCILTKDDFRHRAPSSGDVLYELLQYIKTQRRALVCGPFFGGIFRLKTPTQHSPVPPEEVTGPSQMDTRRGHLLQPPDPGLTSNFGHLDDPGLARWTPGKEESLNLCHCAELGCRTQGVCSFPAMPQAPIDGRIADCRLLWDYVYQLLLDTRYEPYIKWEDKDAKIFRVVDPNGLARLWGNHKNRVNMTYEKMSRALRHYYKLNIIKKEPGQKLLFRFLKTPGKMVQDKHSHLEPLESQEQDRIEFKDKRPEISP
Summary of the method: as §1

ELF5 = target: T6, ELF5 (Homo sapiens, UniProt Q9UKW6-2 1-255)
T6 sequence: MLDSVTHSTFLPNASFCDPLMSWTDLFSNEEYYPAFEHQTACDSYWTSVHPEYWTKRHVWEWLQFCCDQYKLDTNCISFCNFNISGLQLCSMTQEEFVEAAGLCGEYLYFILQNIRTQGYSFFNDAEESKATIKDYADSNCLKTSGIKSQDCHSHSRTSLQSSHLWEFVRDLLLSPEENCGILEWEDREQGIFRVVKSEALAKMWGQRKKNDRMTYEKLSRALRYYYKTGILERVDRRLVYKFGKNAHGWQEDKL
Summary of the method: as §1

ETV3 = target: T7, ETV3 (Homo sapiens, UniProt P41162-2 1-143)
T7 sequence: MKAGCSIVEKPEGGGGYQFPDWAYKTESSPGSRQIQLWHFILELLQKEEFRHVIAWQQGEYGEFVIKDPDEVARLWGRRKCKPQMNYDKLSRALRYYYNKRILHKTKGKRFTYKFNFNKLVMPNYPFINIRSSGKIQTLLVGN
Summary of the method: as §1

ETV6 = ETV6 (Homo sapiens, UniProt P41212 1-452)
Summary of the method: as §1

Chain of ETV6 (P41212 whole entry): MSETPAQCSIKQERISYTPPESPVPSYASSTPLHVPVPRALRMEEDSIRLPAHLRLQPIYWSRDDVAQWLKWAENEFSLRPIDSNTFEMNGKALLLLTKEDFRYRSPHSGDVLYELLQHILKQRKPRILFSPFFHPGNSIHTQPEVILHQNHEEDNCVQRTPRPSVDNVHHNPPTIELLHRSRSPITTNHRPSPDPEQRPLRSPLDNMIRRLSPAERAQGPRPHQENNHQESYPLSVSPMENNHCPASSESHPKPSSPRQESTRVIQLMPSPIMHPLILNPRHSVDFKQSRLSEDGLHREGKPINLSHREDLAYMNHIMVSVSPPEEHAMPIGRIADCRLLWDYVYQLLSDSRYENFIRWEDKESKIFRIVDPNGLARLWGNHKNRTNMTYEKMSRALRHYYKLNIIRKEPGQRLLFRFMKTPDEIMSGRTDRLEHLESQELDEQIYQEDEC

## AAATCA
ERF
  binding signal: 1.23 fold enrichment (6-mer frequency, TF over GST control)
ETV3L
  binding signal: 1.27 fold enrichment (6-mer frequency, TF over GST control)
ETS2
  binding signal: 1.22 fold enrichment (6-mer frequency, TF over GST control)
SPDEF
  binding signal: 1.12 fold enrichment (6-mer frequency, TF over GST control)
ETV7
  binding signal: 1.16 fold enrichment (6-mer frequency, TF over GST control)
ELF5
  binding signal: 1.22 fold enrichment (6-mer frequency, TF over GST control)
ETV3
  binding signal: 1.17 fold enrichment (6-mer frequency, TF over GST control)
ETV6
  binding signal: 1.21 fold enrichment (6-mer frequency, TF over GST control)

## ATGACA
ERF
  binding signal: 1.31 fold enrichment (6-mer frequency, TF over GST control)
ETV3L
  binding signal: 1.28 fold enrichment (6-mer frequency, TF over GST control)
ETS2
  binding signal: 1.33 fold enrichment (6-mer frequency, TF over GST control)
SPDEF
  binding signal: 1.31 fold enrichment (6-mer frequency, TF over GST control)
ETV7
  binding signal: 1.44 fold enrichment (6-mer frequency, TF over GST control)
ELF5
  binding signal: 1.24 fold enrichment (6-mer frequency, TF over GST control)
ETV3
  binding signal: 1.39 fold enrichment (6-mer frequency, TF over GST control)
ETV6
  binding signal: 1.34 fold enrichment (6-mer frequency, TF over GST control)

## TTTCTA
ERF
  binding signal: 1.32 fold enrichment (6-mer frequency, TF over GST control)
ETV3L
  binding signal: 1.3 fold enrichment (6-mer frequency, TF over GST control)
ETS2
  binding signal: 1.37 fold enrichment (6-mer frequency, TF over GST control)
SPDEF
  binding signal: 1.39 fold enrichment (6-mer frequency, TF over GST control)
ETV7
  binding signal: 1.37 fold enrichment (6-mer frequency, TF over GST control)
ELF5
  binding signal: 1.31 fold enrichment (6-mer frequency, TF over GST control)
ETV3
  binding signal: 1.38 fold enrichment (6-mer frequency, TF over GST control)
ETV6
  binding signal: 1.25 fold enrichment (6-mer frequency, TF over GST control)

## TAATAG
ERF
  binding signal: 1.24 fold enrichment (6-mer frequency, TF over GST control)
ETV3L
  binding signal: 1.12 fold enrichment (6-mer frequency, TF over GST control)
ETS2
  binding signal: 1.2 fold enrichment (6-mer frequency, TF over GST control)
SPDEF
  binding signal: 1.19 fold enrichment (6-mer frequency, TF over GST control)
ETV7
  binding signal: 1.2 fold enrichment (6-mer frequency, TF over GST control)
ELF5
  binding signal: 1.15 fold enrichment (6-mer frequency, TF over GST control)
ETV3
  binding signal: 1.15 fold enrichment (6-mer frequency, TF over GST control)
ETV6
  binding signal: 1.14 fold enrichment (6-mer frequency, TF over GST control)

## TACACT
ERF
  binding signal: 1.51 fold enrichment (6-mer frequency, TF over GST control)
ETV3L
  binding signal: 1.51 fold enrichment (6-mer frequency, TF over GST control)
ETS2
  binding signal: 1.49 fold enrichment (6-mer frequency, TF over GST control)
SPDEF
  binding signal: 1.55 fold enrichment (6-mer frequency, TF over GST control)
ETV7
  binding signal: 1.49 fold enrichment (6-mer frequency, TF over GST control)
ELF5
  binding signal: 1.52 fold enrichment (6-mer frequency, TF over GST control)
ETV3
  binding signal: 1.45 fold enrichment (6-mer frequency, TF over GST control)
ETV6
  binding signal: 1.6 fold enrichment (6-mer frequency, TF over GST control)

## TTTGAA
ERF
  binding signal: 1.11 fold enrichment (6-mer frequency, TF over GST control)
ETV3L
  binding signal: 1.19 fold enrichment (6-mer frequency, TF over GST control)
ETS2
  binding signal: 1.23 fold enrichment (6-mer frequency, TF over GST control)
SPDEF
  binding signal: 1.15 fold enrichment (6-mer frequency, TF over GST control)
ETV7
  binding signal: 1.17 fold enrichment (6-mer frequency, TF over GST control)
ELF5
  binding signal: 1.1 fold enrichment (6-mer frequency, TF over GST control)
ETV3
  binding signal: 1.22 fold enrichment (6-mer frequency, TF over GST control)
ETV6
  binding signal: 1.23 fold enrichment (6-mer frequency, TF over GST control)

## ACTCAA
ERF
  binding signal: 1.16 fold enrichment (6-mer frequency, TF over GST control)
ETV3L
  binding signal: 1.21 fold enrichment (6-mer frequency, TF over GST control)
ETS2
  binding signal: 1.23 fold enrichment (6-mer frequency, TF over GST control)
SPDEF
  binding signal: 1.16 fold enrichment (6-mer frequency, TF over GST control)
ETV7
  binding signal: 1.05 fold enrichment (6-mer frequency, TF over GST control)
ELF5
  binding signal: 1.15 fold enrichment (6-mer frequency, TF over GST control)
ETV3
  binding signal: 1.13 fold enrichment (6-mer frequency, TF over GST control)
ETV6
  binding signal: 1.26 fold enrichment (6-mer frequency, TF over GST control)

## TACCAC
ERF
  binding signal: 1.21 fold enrichment (6-mer frequency, TF over GST control)
ETV3L
  binding signal: 1.26 fold enrichment (6-mer frequency, TF over GST control)
ETS2
  binding signal: 1.27 fold enrichment (6-mer frequency, TF over GST control)
SPDEF
  binding signal: 1.16 fold enrichment (6-mer frequency, TF over GST control)
ETV7
  binding signal: 1.15 fold enrichment (6-mer frequency, TF over GST control)
ELF5
  binding signal: 1.29 fold enrichment (6-mer frequency, TF over GST control)
ETV3
  binding signal: 1.2 fold enrichment (6-mer frequency, TF over GST control)
ETV6
  binding signal: 1.21 fold enrichment (6-mer frequency, TF over GST control)
